Outcome and AC50 data for 28 molecules are collected here from PubChem BioAssay (EPA / NIEHS).

Test [1] deals with Nuclear respiratory factor 1 (Homo sapiens) (UniProt Q16656). The test can be described thus: ATG_NRF1_CIS: Attagene CIS-FACTORIAL HepG2 Assay for human Nuclear Respiratory Factor 1 (NRF1) Orphan Gene (AID 2282987). Conditions: HepG2 NRF1 cis-element reporter, Attagene multiplex; actives raise or lower the signal. An outline of the steps:
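HepG2 cells transiently transfected with multiple cis-regulated reporter units, exposed 24 h. Reporter mRNAs measured by RT-PCR, fluorescent labelling, HpaI digestion and capillary electrophoresis; bidirectional fitting against DMSO.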

Test [2] can be described thus: ATG_NFI_CIS: Attagene CIS-FACTORIAL HepG2 Assay for human Nuclear Factor I (NFI) (AID 2282989). The note with it: HepG2 cis-regulatory reporter, NFI response element transcription; actives raise or lower the signal. In a few lines:
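Read-out: reporter mRNA via RT-PCR plus capillary electrophoresis with fluorescence detection. Transiently transfected HepG2 (endogenous TF activity on cis promoters), 24 h compound exposure; gain or loss of signal fitted against DMSO.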

Test [3] concerns the target Myc proto-oncogene protein (Homo sapiens) (UniProt P01106). Nature of the test: ATG_Myc_CIS: Attagene CIS-FACTORIAL HepG2 Assay for human Myelocytomatosis (Myc) Proto-Oncogene Transcription Factor (AID 2282990). The note with it: HepG2, Attagene cis-reporter transcription factor activity; actives raise or lower the signal. In a few lines:
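Read-out: fluorescent reporter mRNA fragments resolved by capillary electrophoresis after RT-PCR. Human HepG2 liver cells carried transfected cis-element reporter units and were dosed for 24 h. Gain or loss of signal fitted relative to DMSO baseline.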

The nature of test [4]: ATG_NF_kB_CIS: Attagene CIS-FACTORIAL HepG2 Assay for human Nuclear Factor Kappa B (NF-kB) (AID 2282991). The note with it: HepG2 Attagene cis-factorial NF-kB reporter mRNA; actives raise or lower the signal. An outline of the steps:
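HepG2 cells transfected with cis-promoter-driven reporter units, so endogenous transcription factor activity is measured. Reporter mRNA quantified 24 h after dosing by RT-PCR and capillary electrophoresis, with bidirectional fitting against DMSO.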

Test [5] is described as follows: ATG_NRF2_ARE_CIS: Attagene CIS-FACTORIAL HepG2 Assay for human Nuclear Factor Erythroid 2 Related Factor 2 (NFR2) response to Antioxidant Response Elements (ARE) (AID 2282992).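 As to AC50: reporter mRNA level measured by RT-PCR and capillary electrophoresis fluorescence.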 The note with it: HepG2 Attagene ARE/NRF2 reporter, transcription factor activity; actives raise or lower the signal. In a few lines: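 Fluorescence intensity of reporter-specific cDNA fragments, separated by capillary electrophoresis, reflects mRNA induction in transfected HepG2 cells at 24 h. Activity is fitted bidirectionally, DMSO serving as baseline.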

Test [6] is described as follows: ATG_Oct_MLP_CIS: Attagene CIS-FACTORIAL HepG2 Assay for human Octamer-Binding Transcription Factor (Oct) (AID 2282993). Conditions: HepG2 Attagene cis-factorial Oct reporter, mRNA; actives raise or lower the signal. In a few lines:
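Read-out: reporter mRNA via RT-PCR plus capillary electrophoresis of 6-FAM-labelled fragments. Transiently transfected HepG2, 24 h exposure, endogenous TF activity on cis elements. Gain or loss of signal fitted relative to DMSO.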

Test [7] has as its target Cellular tumor antigen p53 (Homo sapiens) (UniProt P04637). Nature of the test: ATG_p53_CIS: Attagene CIS-FACTORIAL HepG2 Assay for human p53 Transcription Factor (AID 2282994). The note with it: HepG2 p53 cis-element reporter, Attagene mRNA; actives raise or lower the signal. An outline of the steps:
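Transiently transfected HepG2 (multiple cis reporter transcription units); exposure 24 h; reporter RNA via RT-PCR, 6-FAM extension, 2 h HpaI digest at 37 C, CE detection; DMSO baseline.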

The nature of test [8]: BSK_3C_TissueFactor: BioMAP Diversity Plus: 3C Assay for Tissue Factor Biomarker Activity (AID 2282997). The note with it: BioMAP 3C HUVEC, tissue factor biomarker readout; actives raise or lower the signal. In a few lines:
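In this endothelial system, HUVEC are treated for 24 h and Tissue Factor is assessed by ELISA, normalised to DMSO.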

Test [9] can be described thus: BSK_3C_uPAR: BioMAP Diversity Plus: 3C Assay for Urokinase-type plasminogen activator receptor (uPAR) Biomarker Activity (AID 2282998). Conditions: BioMAP 3C HUVEC, uPAR biomarker ELISA; actives raise or lower the signal. An outline of the steps: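 HUVEC primary cells; 24 h post-dose; uPAR by ELISA; gain or loss of signal fitted bidirectionally vs DMSO baseline.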
(In an ELISA, binding on a coated surface is turned into a signal by an enzyme label.)

Test [10] in a line: BSK_3C_VCAM1: BioMAP Diversity Plus: 3C Assay for Vascular cell adhesion molecule 1 (VCAM1) Biomarker Activity (AID 2282999). Conditions: BioMAP 3C HUVEC, VCAM1 ELISA, cytokine-stimulated; actives raise or lower the signal. An outline of the steps:
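HUVEC primary cells, 24 h compound exposure; VCAM-1 by ELISA; gain/loss of signal fitted bidirectionally vs DMSO baseline.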

Activity calls are given as the source filed them. The calls were made as follows: active = hit-call score of the fitted dose curve at least 0.9, where 1 is the maximum; inactive = score below 0.9. Peptide text beside a SMILES is read from it.

Nuclear respiratory factor 1 (Homo sapiens), sequence (Q16656 whole entry, looked up): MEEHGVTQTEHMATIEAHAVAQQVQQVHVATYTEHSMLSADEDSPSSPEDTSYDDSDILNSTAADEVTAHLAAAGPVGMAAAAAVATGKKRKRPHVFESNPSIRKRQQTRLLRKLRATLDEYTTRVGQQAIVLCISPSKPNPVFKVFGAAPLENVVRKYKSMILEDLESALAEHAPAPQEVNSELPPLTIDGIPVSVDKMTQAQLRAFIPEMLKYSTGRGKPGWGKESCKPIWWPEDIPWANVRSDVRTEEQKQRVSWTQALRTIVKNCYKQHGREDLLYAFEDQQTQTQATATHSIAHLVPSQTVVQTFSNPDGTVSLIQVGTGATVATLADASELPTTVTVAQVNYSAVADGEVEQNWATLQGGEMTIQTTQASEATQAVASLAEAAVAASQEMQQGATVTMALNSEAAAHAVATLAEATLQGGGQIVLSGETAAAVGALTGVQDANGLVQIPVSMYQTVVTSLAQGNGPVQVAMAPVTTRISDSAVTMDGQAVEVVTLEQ
Myc proto-oncogene protein (Homo sapiens), sequence (P01106 whole entry, looked up, the tested form may be a part): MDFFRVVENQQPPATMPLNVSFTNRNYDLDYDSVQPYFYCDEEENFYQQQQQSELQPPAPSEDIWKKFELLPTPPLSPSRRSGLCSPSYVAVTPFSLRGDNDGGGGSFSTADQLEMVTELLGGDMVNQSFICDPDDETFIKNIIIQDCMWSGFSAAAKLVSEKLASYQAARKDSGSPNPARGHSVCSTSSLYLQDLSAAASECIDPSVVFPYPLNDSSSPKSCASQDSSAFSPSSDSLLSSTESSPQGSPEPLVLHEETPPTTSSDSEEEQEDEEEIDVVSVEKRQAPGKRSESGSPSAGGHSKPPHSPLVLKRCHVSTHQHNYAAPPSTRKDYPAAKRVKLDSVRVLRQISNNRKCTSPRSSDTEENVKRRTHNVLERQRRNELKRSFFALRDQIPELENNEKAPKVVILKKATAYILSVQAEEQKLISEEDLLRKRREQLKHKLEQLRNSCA
Cellular tumor antigen p53 (Homo sapiens), sequence (P04637 whole entry, looked up): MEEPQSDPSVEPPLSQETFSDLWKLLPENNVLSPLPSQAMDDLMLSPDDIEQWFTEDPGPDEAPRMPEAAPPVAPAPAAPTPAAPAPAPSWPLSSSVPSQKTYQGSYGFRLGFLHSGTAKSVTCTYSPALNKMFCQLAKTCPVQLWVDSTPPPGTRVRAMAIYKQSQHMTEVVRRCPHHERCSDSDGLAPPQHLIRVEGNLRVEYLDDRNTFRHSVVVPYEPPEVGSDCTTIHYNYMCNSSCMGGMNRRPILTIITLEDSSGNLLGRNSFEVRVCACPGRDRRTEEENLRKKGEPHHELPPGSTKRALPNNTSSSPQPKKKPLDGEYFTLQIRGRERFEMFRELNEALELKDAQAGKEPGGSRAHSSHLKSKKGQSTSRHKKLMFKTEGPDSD

As to `CCC(C)(O)CCCC(C)C` (centres undefined), the molecule was classed as inactive in test [1], in test [2], in test [3], in test [4], in [5] and in test [6]. In addition, the molecule was called inactive in test [7].
As to `CC(C)=CCl`, the call in test [1], in test [2], in test [3], in [4], in test [5] and in [6] was inactive. Moreover, the molecule was classed as inactive in test [7].
With `CCCCCCO`, the molecule was classed as inactive in [1], in test [2], in test [3], in [4], in test [5] and in test [6]. Moreover, the call in test [7] was inactive.
On to `Cc1cc(C)n(CO)n1`, for which the call in test [1], in test [2], in [3], in [4], in [5] and in test [6] was inactive. Further, in test [7], the outcome was inactive.
On to `C=C(C)C(=O)OCCOC(=O)C(=C)C`, for which the molecule was classed as inactive in [1], in test [2], in test [3], in [4], in test [5] and in test [6]. For the same molecule, the outcome in [7] was inactive.
For `CC=CC(=O)OCC(C)C`, the molecule was classed as inactive in test [1], in [2], in test [3], in test [4], in [5] and in test [6]. Moreover, in test [7], the result was inactive.
Take `CCC1COC(=O)O1` (centres undefined): the molecule was classed as inactive in test [1], in test [2], in [3], in [4], in test [5] and in [6]. Further, in test [7], the outcome was inactive.
The AC50 is the midpoint of the concentration-response curve, whichever way the signal moves. As for `CC1=CC(C)C(C=O)CC1` (centres undefined), the outcome in test [1], in test [2], in test [3], in [4], in [6] and in test [7] was inactive. In addition, the half-maximal activity concentration (AC50) in [5] is 14.1 µM (active).
Consider `O=C(C=Cc1ccccc1)OCCc1ccccc1`, for which the molecule was called inactive in [1], in test [2], in [3], in test [4], in test [6] and in [7]. Also, the concentration at half-maximal activity (AC50) in test [5] is 20.4 µM (active).
As to `COC(C=C(C)CCC=C(C)C)OC`, the molecule was classed as inactive in test [1], in test [2], in test [3], in test [4], in test [6] and in test [7]. Moreover, the AC50 in test [5] was 59.2 µM (active).
As for `CC/C=C\CCOC(=O)c1ccccc1O`, the molecule was classed as inactive in [1], in test [2], in test [3], in [4] and in [6]. Also, the AC50 in test [5] is 100 µM (active); in test [7], 138 µM (active); in [8], 25.4 µM (active); in test [9], 31.8 µM (active); in test [10] it was 30.1 µM (active).
With `CC(C)(CO)COC(=O)C(C)(C)CO`, the molecule was called inactive in test [1], in [2], in test [3], in test [4], in test [5] and in [6]. The molecule was classed as inactive in [7].
For `CC(CCC(=O)O)(c1ccc(O)cc1)c1ccc(O)cc1`, the result in test [1], in test [2], in test [3], in [4], in test [5] and in [6] was inactive. Further, the molecule was classed as inactive in test [7], in test [8], in test [9] and in test [10].
With `Cc1ccccc1CCO`, the molecule was called inactive in [1], in [2], in [3], in [4], in [5] and in test [6]. The outcome in test [7] was inactive.
As for `CCCCCCCOC(=O)c1ccc(O)cc1`, the molecule was called inactive in test [1], in [2], in [3], in [4] and in test [7]. Also, the AC50 in test [5] was 39.4 µM (active); in test [6], 46 µM (active).
`C=CC(=O)OCCCCCCCC(C)C`: the molecule was called inactive in [1], in test [2], in test [3], in test [4], in [7] and in test [9]. Moreover, the AC50 is 58 µM (active) in [5], 121 µM (active) in [6], 20 µM (active) in test [8] and 13 µM (active) in test [10].
In the case of `c1ccc2cnccc2c1`, the call in test [1], in test [2], in test [3], in test [4], in [5] and in test [6] was inactive. In test [7], the molecule was classed as inactive.
For the molecule `CCc1occc(=O)c1O`, the outcome in [1], in test [2], in test [3], in test [4], in test [5] and in test [6] was inactive. In [7], the result was inactive.
As for `CC(Cl)COP(=O)(OCC(C)Cl)OCC(C)Cl` (centres undefined), the result in [1], in test [2], in test [3], in [4], in test [5] and in test [6] was inactive. Moreover, the outcome in test [7], in test [8], in test [9] and in test [10] was inactive.
Take `COC(=O)[C@H](Cc1ccccc1)NC(=O)[C@@H](N)CC(=O)O` (H-Asp-Phe-OMe): the molecule was classed as inactive in test [1], in test [2], in [3], in test [4], in [5] and in [6]. The call in test [7] was inactive.
`CCN1CN(CC)CN(CC)C1`: the molecule was called inactive in test [1], in test [3], in test [4], in [5], in [7] and in test [8]. Besides, the result in test [9] and in test [10] was inactive. Besides, the concentration at half-maximal activity (AC50) in test [2] was 162 µM (active); in test [6], 159 µM (active).
With `Clc1cccnc1`, the result in test [1], in test [2], in [3], in test [4], in [5] and in test [6] was inactive. In addition, in [7], the molecule was called inactive.
As for `CCCCC1CCC(=O)O1` (centres undefined), the molecule was classed as inactive in test [1], in [2], in test [3], in test [4], in test [5] and in test [6]. The call in test [7] was inactive.
With `CCN1CCCC1=O`, the result in test [1], in test [2], in [3], in [4], in [5] and in test [6] was inactive. In addition, in test [7], the molecule was classed as inactive.
`CC(c1cc(C(C)(C)C)cc(C(C)(C)C)c1O)c1cc(C(C)(C)C)cc(C(C)(C)C)c1O`: the result in [1], in [2], in [3], in [4], in test [5] and in test [6] was inactive. Further, the molecule was called inactive in test [7], in test [9] and in test [10]. For the same molecule, the half-maximal activity concentration (AC50) in test [8] was 0.464 µM (active).
Consider `C1CCSC1`, for which the outcome in [1], in test [2], in test [3], in test [4], in test [5] and in test [6] was inactive. Further, the molecule was called inactive in test [7].
`CCCCCCCCCCCC(=O)OCC`: the result in test [1], in test [2], in test [3], in test [4], in [5] and in test [6] was inactive. Also, the outcome in test [7] was inactive.
Consider `CCC(C)c1ccccc1` (centres undefined), for which the result in [1], in [2], in [3], in test [4], in [5] and in test [6] was inactive. Moreover, in [7], the molecule was classed as inactive.
